Source: PubChem (National Center for Advancing Translational Sciences (NCATS))
An excerpt weighted towards active compounds, which were near 2.9% of everything screened.
B2AR arrestin = agonists driving beta-arrestin recruitment to human beta2-adrenergic receptor. beta-arrestin recruitment to beta2AR, cell-based reporter. Potency, µM (titrated, usually from 46.1 µM), actives largely listed as activators. 0.02% of 330,000 active. AID 492947; also: nearly all actives have a fitted effect of over 65% in size
Target sequence (P07550 whole entry, looked up): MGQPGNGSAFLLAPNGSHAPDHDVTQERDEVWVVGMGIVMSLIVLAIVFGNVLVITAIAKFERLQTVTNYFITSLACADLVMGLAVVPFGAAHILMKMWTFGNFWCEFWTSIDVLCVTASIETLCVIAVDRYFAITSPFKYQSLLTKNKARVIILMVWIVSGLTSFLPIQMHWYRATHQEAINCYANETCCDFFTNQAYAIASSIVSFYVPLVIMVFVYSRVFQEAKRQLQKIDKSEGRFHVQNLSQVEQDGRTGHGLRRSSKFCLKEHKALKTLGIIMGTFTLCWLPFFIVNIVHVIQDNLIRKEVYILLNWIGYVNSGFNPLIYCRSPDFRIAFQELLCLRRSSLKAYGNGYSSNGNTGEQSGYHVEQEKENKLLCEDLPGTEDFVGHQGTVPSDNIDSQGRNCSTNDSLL
DRD3 antagonist = antagonists of human D3 dopamine receptor; max response, negative = inhibition, %; P35462; D3R cells, DiscoveRx beta-arrestin luminescence, antagonist mode; hits give low values; 2.5% of 360,000 active; AID 652054; in the data active = max response below about -50%; inconclusive = no clear call, values can overlap the other calls
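Cells expressing the human receptor were seeded at 1500 cells/well, incubated overnight at 37 degrees C in 5% CO2, then exposed to library compounds with dopamine controls for 90 minutes at 37 degrees C before luminescent detection.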
a7 integrin act = integrin-mediated muscular dystrophy alleviation activation; AID 624291; alpha7betagal myoblasts, beta-gal FDG fluorescence, 48 h; Potency, µM (top dose mostly 38.3 µM), most hits filed as activators; 0.064% of 350,000 active; also: nearly all actives have a fitted effect of over 60% in size
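alpha7betagal+/- myoblasts (passage 13, 250/well) treated 48 h at 37C with compounds at 1:260 dilution of DMSO stock. Lysed, then beta-galactosidase activity read as FDG fluorescence (ex 480/em 540) after 30 min, with pre-read for autofluorescence.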
D3 ag = agonists of human D3 dopamine receptor | P35462 | D3R DiscoveRx beta-arrestin cells, luminescence, 90 min | max activation, % | 0.58% of 410,000 active | AID 652048; in the data active = max activation above about 30%
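Agonist mode: compounds and dopamine controls were applied to plated cells for 90 min at 37 degrees C after an overnight attachment at 1500 cells/well. Luminescent read-out followed 30 - 60 minutes at room temperature with DiscoveRx detection reagent.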
IDH1 R132H inh = blocks human mutant IDH1 R132H enzyme. IDH1-R132H enzyme, NADPH consumption, diaphorase/resazurin fluorescence. AID 602179. 0.093% of 390,000 active. Potency, µM (highest dose often 76.6 µM), hits mostly inhibitors; also: nearly all actives have a fitted effect of over 65% in size
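IDH1-R132H (0.5 ug/mL dispensed) in pH 7.5 Tris buffer was preincubated 30 min with compound, then given a substrate mix of 0.016 mM NADPH and 2 mM alpha-KG for 80 min at room temperature; remaining NADPH was read by diaphorase/resazurin fluorescence.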
Numbers stand for hits; [ ] = remark or other dose. Unless noted, calls follow the shape of the dose curve; as a rule, active = well fitted curve in the direction sought with a large enough effect; inconclusive = small, poorly fitted or top-dose-only effect, or another doubt; inactive = no such curve, though single readings can be large; an effect the other way counts as inactive or inconclusive.

Screening CC(O)CNCCCOc1cccc(Oc2ccccc2)c1 (configuration not stated) returned B2AR arrestin inactive, DRD3 antagonist inconclusive, a7 integrin act inactive, D3 ag inactive and IDH1 R132H inh inactive.
`CC1CCCN(CCCNC(=O)c2cc3c(s2)-c2ccccc2OC3)C1` (configuration not stated) gave B2AR arrestin inactive, DRD3 antagonist inconclusive, a7 integrin act inactive, D3 ag inactive and IDH1 R132H inh inactive.
For O=C(NCCCN1CCOCC1)c1ccccc1N1C(=O)[C@@H]2Cc3c([nH]c4ccccc34)C(c3ccc(F)cc3)N2C1=O (some centres not stated) the results were B2AR arrestin inactive, DRD3 antagonist inactive, a7 integrin act inactive, D3 ag 32.9 and IDH1 R132H inh inactive.
Screening CC[C@H](C)[C@H]1CNC(=S)N1CC1CCN(CC2CCC(C)CC2)CC1 (some centres not stated) returned DRD3 antagonist -103.8, a7 integrin act inactive, D3 ag inactive and IDH1 R132H inh inactive.
`OC(C#CCN1CCCCC1)(c1ccccc1)c1ccccc1` gave B2AR arrestin inactive, DRD3 antagonist -79, a7 integrin act inactive, D3 ag inactive and IDH1 R132H inh inactive.
For CCCCNC(=O)C1(C)CCN1C(=O)c1ccc(C(F)(F)F)nc1C (configuration not stated) the results were DRD3 antagonist inactive and D3 ag inactive.
COc1cccc(-c2onc3ccc(C4(C)OCCO4)cc23)c1 was read as B2AR arrestin inactive, DRD3 antagonist inactive, a7 integrin act inactive, D3 ag 31.8 and IDH1 R132H inh inactive.
For Cc1ccc(S(=O)(=O)N2C(=O)CCC2C(N)=O)cc1 (configuration not stated) the results were B2AR arrestin inactive, DRD3 antagonist inactive, a7 integrin act inactive, D3 ag inactive and IDH1 R132H inh inactive.
`CCC1CCCCN1CCCNC(=O)c1ccc2c(c1)N(Cc1cccc(Cl)c1)C(=O)c1ccccc1S2(=O)=O` (configuration not stated) gave D3 ag inactive and IDH1 R132H inh inactive.
For Cc1ccc2c(CN3CCC(C)CC3)cc(=O)oc2c1 the results were B2AR arrestin inactive, DRD3 antagonist -61.3, a7 integrin act inactive, D3 ag inactive and IDH1 R132H inh inactive.
Screening O=C(NC(=S)NCc1nc2ccccc2[nH]1)c1ccc(F)cc1 returned B2AR arrestin inactive, DRD3 antagonist inactive, a7 integrin act inactive, D3 ag inactive and IDH1 R132H inh inactive.
`CC(C)CNS(=O)(=O)c1cc(C(=O)OCC(=O)N2CCOCC2)c(Cl)cc1Cl` gave B2AR arrestin inactive, DRD3 antagonist inactive, a7 integrin act inactive, D3 ag inactive and IDH1 R132H inh inactive.
Cn1nc(C(=O)NCc2cccc(Cl)c2)c2c1-c1ccccc1SC2 was read as D3 ag inactive and IDH1 R132H inh inactive.
`Cc1cc(C)n(-c2cc(N3CCN(S(=O)(=O)c4ccc(C)c(C)c4)CC3)ccc2[N+](=O)[O-])n1` gave B2AR arrestin inactive, DRD3 antagonist inactive, a7 integrin act inactive, D3 ag inactive and IDH1 R132H inh inactive.
Cc1ccc(OCCNc2cc(N3CCN(CCO)CC3)ccc2[N+](=O)[O-])cc1C was read as B2AR arrestin inactive, DRD3 antagonist -56, a7 integrin act inactive, D3 ag inactive and IDH1 R132H inh inactive.
Screening COc1ccc(-n2nc(C(=O)NCC(=O)NCCN(C)C)c3ccccc3c2=O)cc1 returned B2AR arrestin inactive, DRD3 antagonist inactive, a7 integrin act inactive, D3 ag inactive and IDH1 R132H inh inactive.
COc1ccc(S(=O)(=O)N(C)c2ccc(C(=O)N3CCCCC3)cc2)cc1 was read as B2AR arrestin inactive, DRD3 antagonist inactive, a7 integrin act inactive, D3 ag 38 and IDH1 R132H inh inactive.
COC(=O)c1ccccc1NC(=S)NC(NC(=O)c1ccccc1[N+](=O)[O-])C(Cl)(Cl)Cl (configuration not stated) was read as B2AR arrestin inactive, DRD3 antagonist -50.6, a7 integrin act inactive, D3 ag inactive and IDH1 R132H inh inactive.
O=C(COC(=O)/C=C/c1ccc(S(=O)(=O)N2CCOCC2)cc1)Nc1ccccc1F was read as B2AR arrestin inactive, DRD3 antagonist inactive, a7 integrin act inactive, D3 ag inactive and IDH1 R132H inh inactive.
Screening COCCCNC(=O)CCc1c(C)nc2nc(-c3cc(OC)cc(OC)c3)nn2c1C returned D3 ag inactive and IDH1 R132H inh inactive.
CCOC(=O)C1Cc2c([nH]c3ccccc23)CN1 (configuration not stated) was read as B2AR arrestin inactive, DRD3 antagonist inactive, a7 integrin act inactive, D3 ag inactive and IDH1 R132H inh inactive.
Screening CC1CC=C2C(C#N)=C(N)C(C#N)(C#N)C(c3cccs3)C2C1 (configuration not stated) returned B2AR arrestin inactive, DRD3 antagonist inconclusive, a7 integrin act inactive, D3 ag inactive and IDH1 R132H inh 20.7µM.
`CCCN(CCO)CCCc1ccccc1` gave B2AR arrestin inactive, DRD3 antagonist inactive, a7 integrin act inactive, D3 ag inactive and IDH1 R132H inh inactive.
For Cc1cccc(CCNC(=O)CN(c2ccc(C(C)C)cc2)S(=O)(=O)c2c(C)nn(C)c2C)c1 the results were D3 ag inactive and IDH1 R132H inh inactive.
`CC(C)OC(=O)c1cccc(C(=O)Oc2ccccc2)n1` gave B2AR arrestin inactive, DRD3 antagonist -59, a7 integrin act inactive, D3 ag inactive and IDH1 R132H inh inactive.
`Cc1ccc(C)c(CN2C(=O)c3ccccc3S(=O)(=O)c3ccc(C(=O)N4CCN(Cc5ccccc5)CC4)cc32)c1` gave D3 ag inactive and IDH1 R132H inh inactive.
`CC(C)[C@H](Nc1ccc(C(F)(F)F)cc1[N+](=O)[O-])C(=O)O` gave B2AR arrestin inactive, DRD3 antagonist inactive, a7 integrin act inactive, D3 ag inactive and IDH1 R132H inh inactive.
N#CC1(CCCN2CCCCC2)c2ccccc2CCc2ccccc21 was read as DRD3 antagonist -93.0, a7 integrin act inactive, D3 ag inactive and IDH1 R132H inh inactive.
For CCc1ccc(OCC(=O)Nc2c(C(=O)c3ccccc3)oc3ccccc23)cc1 the results were D3 ag inactive and IDH1 R132H inh inactive.
`Cc1ccc(-n2ncc3c(NCCc4ccccc4)ncnc32)cc1` gave D3 ag inactive and IDH1 R132H inh inactive.
Screening Cc1ccc[n+](C(C)C(=O)Nc2ccc(C)c([N+](=O)[O-])c2)c1 (configuration not stated) returned B2AR arrestin inactive, DRD3 antagonist -70, a7 integrin act inactive, D3 ag inactive and IDH1 R132H inh inactive.
`O=C1C(Cl)=C(N2CCOCC2)C(=O)N1c1ccc(Br)cc1` gave B2AR arrestin inactive, DRD3 antagonist -69.2, a7 integrin act inactive, D3 ag inactive and IDH1 R132H inh inactive.
CCN1CCN(S(=O)(=O)c2ccc(Cl)c(C(=O)N(CC)CC(=O)Nc3ccc(OC)cc3)c2)CC1 was read as B2AR arrestin inactive, DRD3 antagonist -163.0, a7 integrin act inactive, D3 ag inactive and IDH1 R132H inh inactive.
For COc1ccc(C(=O)CC2(O)C(=O)N(Cc3ccccc3)c3ccc(Br)cc32)cc1 (configuration not stated) the results were D3 ag inactive and IDH1 R132H inh inactive.
`CCOC(=O)c1ccc(N2C(=O)c3[nH]nc(-c4ccc(C)cc4)c3C2c2cccc(F)c2)cc1` (configuration not stated) gave D3 ag inactive and IDH1 R132H inh inactive.
`COc1ccc(NC(=O)c2coc3ccccc23)cc1OC` gave B2AR arrestin inactive, DRD3 antagonist -67, a7 integrin act inactive, D3 ag inactive and IDH1 R132H inh inactive.
